The panel holds about 79,000 compounds, 15% with a hit somewhere; the sample as a whole holds those more often. A number with no mark means an inactive call. Calls of active or inactive are those of the source. Cut-off read from the data, not from the text of the source: active = growth inhibition above about 70%; inactive = the rest.
Assay: NCI Yeast Anticancer Drug Screen. Data for the mec2-1 strain (AID 157)
Details: S. cerevisiae mec2-1 strain, at 50.0 µM, hits give high values
How it was run: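 Mutant yeast (mec2-1) grown with compound; growth inhibition relative to vehicle control reported.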

| Structure (SMILES) | growth inhibition |
| --- | --- |
| Oc1ccccc1C=NCCN=Cc1ccccc1O.[Cu] | -25.9% |
| CC(NC1=NCCO1)c1ccsc1 (stereo not given) | 12.6% |
| Oc1cccc(/C=N\NC(=S)NC2CN3CCC2CC3)c1 (stereo not given) | -5.9% |
| COc1ccc2c(c1)C1(C=N2)CCN(C(C)=O)CC1 | -17.1% |
| Nc1ccc(Cl)cc1.Nc1ccc(Cl)cc1.Nc1ccc(Cl)cc1.O=C([O-])C(=O)[O-].O=C([O-])C(=O)[O-].[H+].[Ru+5] | 20.7% |
| CC1=CC(=O)C2=C(C)C[C@H](O)[C@@H]3[C@H](OC(=O)[C@H]3C)[C@@H]12 | 2.95% |
| C1=C(c2ccccc2)CCN(C2(c3ccccc3)CCCCC2)C1 | 0.75% |
| Nc1noc(N)n1 | -22.1% |
| O=[As](O)(O)Cc1ccccc1 | 2.45% |
| Cn1c(=O)oc(=O)c2ccccc21 | -15.3% |
| CN1CN(c2ccccc2)C2(CCN(Cc3csc4ccccc34)CC2)C1=O | -31.5% |
| CC1=CC23C(COC(=O)C24CO4)C(C(=O)O)=CC3C1C (stereo not given) | -19.7% |
| Oc1ccccc1C=NC1CCCCC1N=Cc1ccccc1O.[Ni] (stereo not given) | 4.05% |
| CCC(=O)[O-].CCC(=O)[O-].N.N.N.N.[Co+3].[O-][Cl+3]([O-])([O-])[O-] | -1.6% |
| CN(C)CCCN1CCCCC1 | -0.65% |
| CCCCOC(=O)c1ccccc1C(=O)OCc1ccccc1 | -11.7% |
| O=C(COc1ccc(Cl)cc1)Nc1ccc(Cl)cc1C(=O)c1ccccc1 | -8.9% |
| CN(C(=O)CCl)c1ccccc1 | 13.7% |
| Cc1ccc(S(N)(=O)=O)cc1 (tested in a mixture with another compound) | 7.9% |
| O=C(CC(O)C(Cl)(Cl)Cl)CC(O)C(Cl)(Cl)Cl (stereo not given) | -0.7% |

| Structure (SMILES) | growth inhibition |
| --- | --- |
| CCCCCCCC(N)CC(=O)O (stereo not given) | -44.2% |
| N#CC(C#N)C1CN2CCC1CC2 (stereo not given) | 13.3% |
| Clc1ccc(C(c2ccc(Cl)cc2)c2ccccn2)cc1 | 98.3% (active) |
| CC(C)=CC1C(C(=O)OCc2cc3c(cc2Cl)OCO3)C1(C)C (stereo not given) | 12.1% |
| N#CC(C#N)=Cc1ccc(C=C(C#N)C#N)cc1 | -40.5% |
| CCOC(=S)S.[Ag] | -17.4% |
| C/C=C/C(=O)O | -4.65% |
| Nc1ccc(Sc2ccc(N)cc2)cc1 | 0.35% |
| CC(C)NC(=O)N1C2C3CCC(C)(OC3(C)C)C21 (stereo not given) | -21.4% |
| NC(=O)Cc1ccccc1 | -14.9% |
| COC(=O)C1=CCCN(C)C1 | -0.6% |
| CCOC(=O)/C(=C\c1ccc(N(C)C)cc1)[Se]c1ccccc1 | -2.8% |
| Cc1cc(F)ccc1[As](=O)(O)O | -1.95% |
| CC(=O)Nc1ccc([As](=O)(O)O)cc1[N+](=O)[O-] | -12.3% |
| O=C1CC=C2C3CC4N(CCC45c4ccccc4N1C25)C/C3=C\CO (stereo not given) | -11.7% |
| OCCC[n+]1cccc2ccccc21 | 9.25% |
| CN(N)/N=N/c1nc[nH]c1[N+](=O)[O-] | -24.6% |
| C[C@H](O)CCC(=O)c1ccoc1 | -2.6% |
| O=C1OC(Br)c2ccccc21 (stereo not given) | -27.7% |
| COc1ccc2nc3c4ccccc4scc-3c2c1 | 99.5% (active) |

Assay: NCI Yeast Anticancer Drug Screen. Data for the sgs1 mgt1 strain (AID 161);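 note: 0% = growth of cultures given vehicle only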
Details: S. cerevisiae sgs1 mgt1 strain, at 50.0 µM, hits give high values
How it was run: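 Compounds are added to genetically altered yeast, and growth is compared with cultures given vehicle alone to give percent inhibition.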

| Structure (SMILES) | growth inhibition |
| --- | --- |
| Oc1ccccc1C=NCCN=Cc1ccccc1O.[Cu] | -4.75% |
| CC(NC1=NCCO1)c1ccsc1 (stereo not given) | 3.5% |
| Oc1cccc(/C=N\NC(=S)NC2CN3CCC2CC3)c1 (stereo not given) | -5.85% |
| COc1ccc2c(c1)C1(C=N2)CCN(C(C)=O)CC1 | -16.4% |
| Nc1ccc(Cl)cc1.Nc1ccc(Cl)cc1.Nc1ccc(Cl)cc1.O=C([O-])C(=O)[O-].O=C([O-])C(=O)[O-].[H+].[Ru+5] | 13.3% |
| CC1=CC(=O)C2=C(C)C[C@H](O)[C@@H]3[C@H](OC(=O)[C@H]3C)[C@@H]12 | 6.4% |
| C1=C(c2ccccc2)CCN(C2(c3ccccc3)CCCCC2)C1 | -4.2% |
| Nc1noc(N)n1 | -26.8% |
| O=[As](O)(O)Cc1ccccc1 | -9.6% |
| Cn1c(=O)oc(=O)c2ccccc21 | -17.4% |
| CN1CN(c2ccccc2)C2(CCN(Cc3csc4ccccc34)CC2)C1=O | -47.5% |
| CC1=CC23C(COC(=O)C24CO4)C(C(=O)O)=CC3C1C (stereo not given) | -13.3% |
| Oc1ccccc1C=NC1CCCCC1N=Cc1ccccc1O.[Ni] (stereo not given) | 7.9% |
| CCC(=O)[O-].CCC(=O)[O-].N.N.N.N.[Co+3].[O-][Cl+3]([O-])([O-])[O-] | -9.1% |
| CN(C)CCCN1CCCCC1 | -4.45% |
| CCCCOC(=O)c1ccccc1C(=O)OCc1ccccc1 | -2.85% |
| O=C(COc1ccc(Cl)cc1)Nc1ccc(Cl)cc1C(=O)c1ccccc1 | 17.3% |
| CN(C(=O)CCl)c1ccccc1 | 8.5% |
| Cc1ccc(S(N)(=O)=O)cc1 (tested in a mixture with another compound) | 8.8% |
| O=C(CC(O)C(Cl)(Cl)Cl)CC(O)C(Cl)(Cl)Cl (stereo not given) | 10.2% |

| Structure (SMILES) | growth inhibition |
| --- | --- |
| CCCCCCCC(N)CC(=O)O (stereo not given) | -15.8% |
| N#CC(C#N)C1CN2CCC1CC2 (stereo not given) | 15.6% |
| Clc1ccc(C(c2ccc(Cl)cc2)c2ccccn2)cc1 | 98.5% (active) |
| CC(C)=CC1C(C(=O)OCc2cc3c(cc2Cl)OCO3)C1(C)C (stereo not given) | -15.2% |
| N#CC(C#N)=Cc1ccc(C=C(C#N)C#N)cc1 | -15.9% |
| CCOC(=S)S.[Ag] | -2.05% |
| C/C=C/C(=O)O | -24.5% |
| Nc1ccc(Sc2ccc(N)cc2)cc1 | -0.6% |
| CC(C)NC(=O)N1C2C3CCC(C)(OC3(C)C)C21 (stereo not given) | 3.7% |
| NC(=O)Cc1ccccc1 | -6.55% |
| COC(=O)C1=CCCN(C)C1 | 10.2% |
| CCOC(=O)/C(=C\c1ccc(N(C)C)cc1)[Se]c1ccccc1 | -0.3% |
| Cc1cc(F)ccc1[As](=O)(O)O | -3.25% |
| CC(=O)Nc1ccc([As](=O)(O)O)cc1[N+](=O)[O-] | 0.1% |
| O=C1CC=C2C3CC4N(CCC45c4ccccc4N1C25)C/C3=C\CO (stereo not given) | -5.3% |
| OCCC[n+]1cccc2ccccc21 | 1.1% |
| CN(N)/N=N/c1nc[nH]c1[N+](=O)[O-] | -2.6% |
| C[C@H](O)CCC(=O)c1ccoc1 | -22.1% |
| O=C1OC(Br)c2ccccc21 (stereo not given) | -8% |
| COc1ccc2nc3c4ccccc4scc-3c2c1 | 99.5% (active) |

From PubChem BioAssay (NCI)
